Assay outcomes as filed in PubChem.
Hits are enriched below; roughly 2.9% of the tested compounds scored in any of these assays.
S2 tox: reduces viability in counter-screen for ATXN expression inhibitors | S2 cells (HEK-293 line with an ATXN2-luciferase reporter) viability, CellTiter-Fluor protease fluorescence, 24 h | Potency, µM (top dose mostly 56.7 µM), usual class: cytotoxic | hit rate 0.49% among 400,000 | AID 651635; note: nearly all actives have a fitted effect of over 40% in size
A549 tox: kills or reduces viability of A549 cells in Nrf2 counter-screen; hit rate 0.16% among 390,000; A549 ARE-Fluc cells, CellTiter-Fluor viability, 18-24 h; Potency, µM (series often up to 46 µM), actives largely listed as inhibitors
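Cytotoxicity counterscreen: CellTiter-Fluor fluorescence was measured in A549 ARE_Fluc cells after 18-24 h of compound exposure in a concentration series. The subsequent BugLite luminescent read reports ARE-luciferase activity.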
Nrf2 block: inhibitors of Nrf2 signaling | AID 504444 | Potency, µM (series often up to 46 µM), usual class: inhibitors | A549 ARE-Fluc reporter, luciferase luminescence, 18-24 h | hit rate 2.1% among 360,000; note: nearly all actives have a fitted effect of over 60% in size
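Nrf2 activity is the BugLite luminescence, read 15 min after reagent at room temperature, following CellTiter-Fluor cytotoxicity readout (30 min, 37C). Compound titrations were applied for 18-24 h to 5000 A549 ARE_Fluc cells/well in 5% FBS OPTI-MEM.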
Nrf2 ARE act: activates Nrf2 signaling; AREc32 ARE-luciferase reporter (MCF7-derived line), luminescence, 24 h; Potency, µM (top dose mostly 46.1 µM), most hits filed as activators; hit rate 0.31% among 410,000; note: nearly all actives have a fitted effect of over 65% in size
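ARE activation measured as luciferase luminescence (Steady-Glo, 30 min RT) in AREc32_Fluc cells after 24 hr compound exposure at 37 deg C, 5% CO2; cells seeded overnight at 1000/well in OPTI-MEM, 5% FBS.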
ATXN2 expr inh: inhibitors of ATXN2 expression; HEK-293 ATXN2-luciferase reporter, luminescence, 24 h; Potency, µM (series often up to 57 µM), most hits filed as inhibitors; hit rate 0.72% among 360,000; note: nearly all actives have a fitted effect of over 55% in size
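ATXN2-luciferase reporter cells (luciferase flanked by upstream and downstream ATXN2 gene portions) were treated 24 h at 37 °C with compounds at up to 57 uM. SteadyGlo luminescence gave expression; GF-AFC fluorescence gave viability.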
Of the large screens only hits and unclear results are named; the others gave an inactive call; ! = not confirmed by another sample. Calls come from the whole dose curve; as a rule, active = well fitted curve in the direction sought with a large enough effect; inconclusive = small, poorly fitted or top-dose-only effect, or another doubt; inactive = no such curve, though single readings can be large; an effect the other way counts as inactive or inconclusive.

Cn1c(=O)oc2cc(S(=O)(=O)N3CCCC(C(=O)N4CCN(c5cccc(Cl)c5)CC4)C3)ccc21 (stereo not drawn)	S2 tox inconclusive, Nrf2 block 18.4µM
CCNC1(c2cccs2)CCCCC1=O (stereo not drawn)	none (no result: A549 tox, Nrf2 block, Nrf2 ARE act, ATXN2 expr inh)
CCCCN1C(=O)/C(=C/C=C/c2ccco2)C(=O)NC1=S	none
CCCCCCCCCCCCCCCC[N+](C)(C)C	S2 tox inconclusive, Nrf2 block inconclusive, ATXN2 expr inh 31.6µM!
CC1CC(C)CC(C)C(O)C(C#N)=CC=CCC(C2CCCC2C(=O)O)OC(=O)CC(O)C(C)C1 (stereo not drawn)	S2 tox inconclusive, A549 tox 2.31µM, Nrf2 block 0.517µM, ATXN2 expr inh 0.752µM
OCCN1CCN(CCCN2c3ccccc3Sc3ccc(C(F)(F)F)cc32)CC1	S2 tox inconclusive, ATXN2 expr inh 28.2µM!
O=C(CN1CCCCC1)c1ccccc1Cl	none
Cc1ccc(S(=O)(=O)N2CCCC(C(=O)N3CCC4(CC3)OCCO4)C2)cc1 (stereo not drawn)	none
CCc1ccc(Nc2nc3c(S(=O)(=O)c4ccc(C)cc4)nnn3c3ccsc23)cc1	Nrf2 block inconclusive (no result: S2 tox, ATXN2 expr inh)
COC(=O)C1=C(c2ccc3ccccc3c2)C[C@@H]2CC[C@H]1N2C	none
Cc1ccc2c(c1)c(C1=c3ccccc3=NC1=O)c(O)n2C	S2 tox inconclusive, Nrf2 block inconclusive, Nrf2 ARE act 11.2µM (no result: ATXN2 expr inh)
COc1cc2c3cc1Oc1c(OC)c(OC)cc4c1[C@H](Cc1ccc(cc1)Oc1cc(ccc1O)C[C@H]3N(C)CC2)N(C)CC4	S2 tox 14.1µM, A549 tox 13µM
CCOc1ccccc1N=C1SCCCN1C	none
C[C@]12CC[C@H]3[C@@H](CCC4=CC(=O)CC[C@@]43C)[C@H]1CC[C@H]2OC(=O)CCC1CCCC1	none (no result: S2 tox, A549 tox, Nrf2 block, Nrf2 ARE act)
CC1=CC(=C2C(=O)NC(=O)NC2=O)C=C(C(F)(F)F)N1Cc1ccccc1	none
COc1ccc2cc1Oc1ccc(cc1)C[C@H]1c3cc(c(OC)cc3CCN1C)Oc1c(OC)c(OC)cc3c1[C@H](C2)N(C)CC3	S2 tox 25.1µM, A549 tox 6.51µM, Nrf2 block inconclusive, ATXN2 expr inh inconclusive
O=C(CBr)Nc1ccc(Cl)cc1C(=O)c1ccccc1F	none (no result: A549 tox, Nrf2 block, Nrf2 ARE act)
Cc1ccc(-n2nc3c(=O)n(CC(=O)Nc4ccccc4F)nc(C)c3c2C)c(C)c1	Nrf2 block inconclusive (no result: S2 tox, ATXN2 expr inh)
C#CC(O)(C=CCl)CC (stereo not drawn)	none (no result: A549 tox, Nrf2 block, Nrf2 ARE act)
c1cc2c(cc1[C@H]1OC[C@H]3[C@H]1CO[C@H]3c1ccc3c(c1)OCO3)OCO2	none (no result: S2 tox, A549 tox, Nrf2 block, Nrf2 ARE act)
CC(C)[C@H]1C(=O)N[C@H](CO)Cc2c[nH]c3cccc(c23)N1C	none (no result: S2 tox, A549 tox, Nrf2 block, Nrf2 ARE act)
O=C(CCl)c1ccc(Cl)cc1Cl	S2 tox 11.2µM!, ATXN2 expr inh inconclusive (no result: A549 tox, Nrf2 block, Nrf2 ARE act)
Cc1csc(NC(=O)C2CCCN(S(=O)(=O)c3ccc4c(c3)oc(=O)n4C)C2)n1 (stereo not drawn)	Nrf2 block inconclusive
COc1cc2c3cc1Oc1cc(ccc1O)C[C@@H]1c4c(cc(OC)c(O)c4Oc4ccc(cc4)C[C@H]3N(C)CC2)CCN1C	S2 tox 3.98µM, A549 tox 8.2µM, ATXN2 expr inh inconclusive
O=C(c1ccc(N2CCCCCC2)c([N+](=O)[O-])c1)N1CCC2(CC1)OCCO2	A549 tox inconclusive, Nrf2 block 23.1µM
Ic1ccccc1CN[C@@H]1C2CCN(CC2)[C@@H]1C(c1ccccc1)c1ccccc1	S2 tox 22.4µM, A549 tox inconclusive, ATXN2 expr inh inconclusive
COc1cc(C[C@@H](C)N)c(OC)cc1C	S2 tox inconclusive (no result: A549 tox, Nrf2 block, Nrf2 ARE act)
COc1ccc(Nc2cc(C)c3cc(NC(=O)c4ccccc4Cl)ccc3n2)cc1	Nrf2 block 25.9µM, ATXN2 expr inh inconclusive (no result: S2 tox)
O=C(C1CCCN(S(=O)(=O)c2cccc3nsnc23)C1)N1CCN(c2cccc(Cl)c2)CC1 (stereo not drawn)	Nrf2 block 20.6µM
CCc1nc2c(OCc3ccc(C(F)(F)F)cc3)cccn2c1N(C)C(=O)C(C)C	S2 tox inconclusive, ATXN2 expr inh inconclusive (no result: A549 tox, Nrf2 block)
ClCCN(CCCl)c1ccc(-n2cnc3c(Cl)ncnc32)cc1	Nrf2 ARE act inconclusive, ATXN2 expr inh 15.8µM (no result: S2 tox)
CCCCNC(C)(C)[P+](=O)O	none (no result: A549 tox, Nrf2 block, Nrf2 ARE act, ATXN2 expr inh)
